EP2 antag – EP2 receptor (human) inhibition | P43116 | C6 glioma cells expressing human EP2, cAMP TR-FRET; cells stimulated with saturating PGE2 | inhibition, % at 25 µM | 260,000 tested, 0.52% active;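 active = percent inhibition above 40 after rounding to a whole number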;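 note: rat C6 glioma host cells with rolipram phosphodiesterase inhibitor present; the protocol text gives 20 µM as final concentration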
S1P3 antag – S1P3 (human) receptor antagonism; Q99500; CHO S1P3 NFAT-BLA reporter, FRET fluorescence, antagonist mode; inhibition, % at 4.98 µM; 170,000 tested, 0.27% active; AID 485;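 active = inhibition above the plate cutoff, the mean inhibition of test wells on that plate plus 3 SD, cut at about 28% in these data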;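 note: cells challenged with S1P at its EC80 of 0.8 µM; blue over green emission ratio from cleaved BLA substrate after 4 h stimulation; 0% = S1P-stimulated wells and 100% = unstimulated DMSO-only wells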
S1P4 antag – blocks the human S1P4 receptor | S1P4-expressing cells, antagonist mode, reporter read-out | inhibition, % at 4.98 µM | 220,000 tested, 0.26% active; in the data active = inhibition above about 29%;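 note: 0% = wells stimulated with agonist and 100% = vehicle wells without agonist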
Target sequence (O95977 whole entry, looked up): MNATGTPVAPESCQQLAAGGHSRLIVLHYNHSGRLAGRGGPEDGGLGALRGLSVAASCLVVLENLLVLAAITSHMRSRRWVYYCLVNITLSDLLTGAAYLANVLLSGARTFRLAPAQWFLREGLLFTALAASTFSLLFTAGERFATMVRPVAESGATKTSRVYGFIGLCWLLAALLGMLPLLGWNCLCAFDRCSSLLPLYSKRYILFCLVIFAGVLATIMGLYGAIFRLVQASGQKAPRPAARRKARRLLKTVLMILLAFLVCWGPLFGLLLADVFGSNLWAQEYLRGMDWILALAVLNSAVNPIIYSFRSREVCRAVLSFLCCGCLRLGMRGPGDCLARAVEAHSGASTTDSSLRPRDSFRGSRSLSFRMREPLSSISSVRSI
S1P4 ag – agonists of human S1P4 receptor | O95977 | S1P4-expressing cell line, agonist reporter assay | activation, % at 4.98 µM | 220,000 tested, 0.35% active | AID 1509; in the data active = activation above about 11%;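 note: 0% = DMSO vehicle and 100% = reference agonist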
EP2 modulator – EP2 receptor (human) modulation; P43116; EP2-expressing cells, cAMP HTRF FRET, PGE2 co-stimulation; induction, % at 25 µM; 260,000 tested, 0.83% active; AID 940;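 active = compounds whose cAMP rise, as percent of the full-agonist control response, exceeds 60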;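 note: rat C6 glioma line stably carrying human EP2 under a CMV promoter; the protocol text gives 20 µM as final concentration; 100% = response of wells given 1 µM PGE2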
An asterisk follows results filed as active; x = no result given. Only some compounds are listed: those with a hit (about 2% of all), similar ones and a draw of the others.

SMILES	EP2 antag	S1P3 antag	S1P4 antag	S1P4 ag	EP2 modulator
CCNC(=O)c1ccc2c(c1)S(=O)(=O)c1ccccc1C2=O	8	85*	5	0	-17
CCOc1ccc(C2Oc3nc(SC)nnc3-c3ccccc3N2C(C)=O)cc1OC (centres undefined)	9	55*	-16	1	-5
CCN(C(=O)C1CC1)c1nc(-c2cc(OC)ccc2OC)cs1	9	x	x	x	65*
O=C(c1cccs1)N1N=C(c2ccccc2)CC1c1ccccc1 (centres undefined)	6	x	-1	1	63*
Cc1cc2c(C)ccc(C)c2nc1SCC(=O)O	14	x	x	x	79*
Brc1ccccc1C1CC(c2ccccc2)=Nc2ccccc2N1 (centres undefined)	6	12	-8	-1	48
Cc1cc(-c2cncnc2C2CCCN(C(=O)CCn3c(=O)oc4ccccc43)C2)on1 (centres undefined)	x	x	x	x	-15
CCN(Cc1ccccc1)C(c1cc2cc(C)ccc2[nH]c1=O)c1nnnn1CCOC (centres undefined)	12	-12	7	-2	27
C[C@@H](C(=O)Nc1ccc2ccccc2c1)[C@H]1C[C@]1(C)[C@H](NC(=O)OCc1ccccc1)c1ccccc1	3	32*	14	2	35
Cc1cc2nc(CCN3CCOCC3)n(S(=O)(=O)c3ccc(C(C)(C)C)cc3)c2cc1C	2	x	1	0	61*
COc1ccc([C@@H]2C[C@H](OC(=O)c3ccc4c(c3)n(C)c(=O)n4C)C(=O)N2C)cc1	7	x	x	x	-19
O=c1cc(N2CCCCC2)c(-c2ccccc2)nn1Cc1ccc(Cl)cc1Cl	8	x	-8	0	60
COc1cc2c(c3oc(-c4ccccc4)cc(=O)c13)C=CC(C)(C)O2	50*	4	-3	0	-12
O=C(CN1C(=O)NC2(CCCC2)C1=O)Nc1ccc(S(=O)(=O)N2CCOCC2)cc1	4	-20	-12	-1	61*
O=C1c2ccccc2C(=O)c2c1ccc(N1C(=O)c3ccccc3C1=O)c2-c1c(N2C(=O)c3ccccc3C2=O)ccc2c1C(=O)c1ccccc1C2=O	45*	x	x	x	0
CCO[P@]1(=O)OC[C@@H]2O[C@H](n3cnc4c(N)ncnc43)[C@H](O)[C@H]2O1	4	x	x	x	101*
C[C@H]1[C@H](C)CC[C@@]2(C(=O)O)CC[C@@]3(C)C(=CC[C@H]4[C@]5(C)C[C@H](O)[C@@H](O)[C@@](C)(CO)[C@H]5[C@H](O)C[C@@]43C)[C@H]12	43*	x	x	x	31
Nc1ncnc2nc(-c3ccc(C[P+](c4ccccc4)(c4ccccc4)c4ccccc4)cc3)[nH]c12	40*	x	x	x	25
CC1=C/C(=N\OS(=O)(=O)c2ccccc2)C(C)=CC1=O	133*	x	29	-3	-24
Cc1occc1-c1nn(CC(=O)N2CC(C)CC(C)C2)c(=O)o1 (centres undefined)	7	x	x	x	-28
c1ccc(CNC2=NCCC2)nc1	6	-1	-10	0	12
Cc1cc(C)c2[nH]c(=O)c(CN(Cc3ccc4c(c3)OCO4)C(=O)c3ccc(Cl)cc3)cc2c1	5	x	x	x	31
O=C(/C=C/c1ccco1)Nc1sc2c(c1C(=O)O)CCC2	6	x	-16	0	-4
Cc1cc(C)cc(Oc2nc(C(F)(F)F)nc3ccccc23)c1	9	x	-19	-4	61*
CC(C)Cn1c(=O)c(C(=O)NCc2ccccn2)c(O)c2ccccc21	15	-10	9	0	62*
SMILES	EP2 antag	S1P3 antag	S1P4 antag	S1P4 ag	EP2 modulator
COc1cccc(C(c2nnnn2C(C)(C)C)N2CCN(Cc3ccccc3)CC2)c1OC (centres undefined)	10	x	x	x	11
CN1CCCN(C(=O)c2cc(=O)[nH]c3ccccc23)c2nc3ccccc3nc21	12	2	-27	0	15
CCOP(=O)(OCC)c1nc(-c2cccc([N+](=O)[O-])c2)oc1N1CCCCC1	8	-12	-2	1	-13
COc1ccc(OC)c(-c2csc(N(C)C(=O)COc3ccc(C)cc3)n2)c1	54*	x	x	x	32
Ic1ccc2c(c1)N(c1ccccc1)c1cc(Nc3ccc4nc5ccc(I)cc5[n+](-c5ccccc5)c4c3)ccc1N2	44*	x	x	x	0
CCOC(=O)CSc1nc2ccc(Nc3nc(N4CCOCC4)nc(N4CCOCC4)n3)cc2s1	72*	x	6	-2	-34
O=C(Nc1ccccc1N1CCN(c2ccc(F)cc2)CC1)c1ccccc1	11	62*	-6	-1	35
COc1ccc(Cc2ccc3[nH]c(=O)cc(C)c3c2)cc1S(=O)(=O)O	40*	x	x	x	20
COCCn1c(=O)n(CC=C(C)C)c2cccnc21	x	x	x	x	-16
